Bioassay records as filed in PubChem.
Mcl1-Bid inh = disrupts binding of human Mcl-1 to Bid peptide | TR-FRET Mcl-1/Bid-Dy647 peptide binding, 1536-well | inhibition, % at 21.7 µM | 220,000 tested, 0.97% active;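 active means compounds that cut the binding signal by more than half at the single screening dose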;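 further: His-tagged Mcl-1 with europium anti-His antibody binding Bid BH3 peptide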
BCLXL inh = Bcl-xL (human) inhibition; GST-Bcl-xL / FITC-Bim BH3 peptide fluorescence polarization; inhibition, % at 10.9 µM; 320,000 tested, 0.7% active; Q07817; AID 2129;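 active means inhibition above the mean of all tested compounds plus 3 SD, cutoff set per campaign, cut at about 30% in these data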;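 further: inhibitors lower millipolarization by displacing the labeled peptide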
MCL1 BIM primary = disrupts human MCL1 binding to BIM-BH3 peptide. Q07820. GST-MCL1 / FITC-Bim-BH3 fluorescence polarization. inhibition, % at 10.9 µM. 320,000 tested, 0.68% active;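 active means inhibition above the mean inhibition of all tested compounds plus 3 SD, set per campaign, cut at about 40% in these data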;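 further: higher means more loss of mP so more displacement of Bim peptide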
Bim-Mcl-1 = disrupts Bim peptide binding to human Mcl-1; inhibition, % at 10 µM; 190,000 tested, 0.1% active; Q07820; Bead-based flow cytometry, Bim peptide-Mcl-1 binding; AID 1009; in the data active means inhibition above about 40%
Mcl1-Noxa inh = disrupts binding of human Mcl-1 to Noxa peptide | Q07820 | TR-FRET Mcl-1/Noxa peptide binding, 2 h | inhibition, % at 21.7 µM | 220,000 tested, 1.5% active | AID 1022;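 active means compounds that cut the protein-peptide binding signal by more than 50% relative to plate controls in a single-dose test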;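 further: His-tagged Mcl-1 with rhodamine Noxa BH3 peptide and terbium anti-His antibody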
GLD-1 TGE inh = GLD-1-TGE RNA interaction inhibition (C. elegans); Q17339; purified GLD-1 + fluorescein TGE RNA, fluorescence polarization; inhibition, % at 5.96 µM; 320,000 tested, 0.44% active; AID 2280;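 active means percent inhibition above a per-plate cutoff, the plate mean of test compounds plus 3 SD, cut at about 30% in these data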
Target sequence (Q17339 whole entry, looked up): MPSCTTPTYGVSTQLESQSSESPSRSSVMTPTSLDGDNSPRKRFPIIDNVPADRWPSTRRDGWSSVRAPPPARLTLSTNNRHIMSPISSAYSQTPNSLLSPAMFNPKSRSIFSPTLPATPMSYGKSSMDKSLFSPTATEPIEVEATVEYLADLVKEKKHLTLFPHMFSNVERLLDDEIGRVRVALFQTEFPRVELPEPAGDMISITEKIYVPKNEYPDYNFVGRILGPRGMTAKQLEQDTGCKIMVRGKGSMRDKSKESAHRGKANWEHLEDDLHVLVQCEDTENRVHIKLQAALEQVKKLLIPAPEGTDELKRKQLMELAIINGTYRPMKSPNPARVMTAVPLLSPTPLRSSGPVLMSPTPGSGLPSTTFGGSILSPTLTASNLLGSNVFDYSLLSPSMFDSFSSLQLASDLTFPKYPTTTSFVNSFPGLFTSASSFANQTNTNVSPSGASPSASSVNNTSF
BCLXL inh confirm = Bcl-xL (human) inhibition, MCL1 counter-screen confirmation; shares compounds with MCL1 BIM primary; GST-Bcl-xL / FITC-Bim BH3 peptide FP binding; inhibition, % at 10.9 µM; 1,700 tested, 54% active; AID 2166;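 active means inhibition above a cutoff equal to the mean inhibition of all tested compounds plus 3 SD, cut at about 30% in these data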
MCL1 BIM confirm = MCL1-BIM-BH3 interaction inhibition, confirmation. shares compounds with MCL1 BIM primary. GST-MCL1 / FITC-Bim-BH3 fluorescence polarization. 1,700 tested, 61% active. inhibition, % at 10.9 µM;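 active means inhibition above the average of all tested compounds plus 3 SD, cut at about 40% in these data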
Each line names hits and unclear results; the compound was inactive in the other large screens (follow-up assays come after a bar, where shown). An excerpt weighted towards active compounds, which were near 2.3% of everything screened.

O=C(CSc1nc(-c2ccccc2)ns1)NCC1CCCO1 (stereo unspecified)	none (no result: Mcl1-Bid inh, Bim-Mcl-1, Mcl1-Noxa inh)
COc1ccc2ccc(C(C)(C(C)=O)C(=O)OC(C)C)cc2c1 (stereo unspecified)	none (no result: Mcl1-Bid inh, Bim-Mcl-1, Mcl1-Noxa inh)
COc1ccccc1-c1coc2c(CN3CCN(CCO)CC3)c(O)ccc2c1=O	none (no result: Mcl1-Bid inh, Bim-Mcl-1, Mcl1-Noxa inh)
O=C(CN1C(=O)C2C3CCC(C3)C2C1=O)NCc1ccco1 (stereo unspecified)	MCL1 BIM primary 53 | BCLXL inh confirm inactive | MCL1 BIM confirm inactive
COC(=O)CSc1nc(N2CCOCC2)c2c(c1C#N)CCCC2	none (no result: Bim-Mcl-1)
COc1ccc(CNC[C@@H](CCCCN(C)Cc2ccc(OC)cc2)N2C[C@H](c3ccccc3)N(CCc3ccc(Cl)c(Cl)c3)C(=O)C2=O)cc1	none
COc1ccc(NC(=O)COC(=O)C2CC(=O)N(c3ccc(C)cc3)C2)cc1 (stereo unspecified)	none (no result: Mcl1-Bid inh, Bim-Mcl-1, Mcl1-Noxa inh)
COc1cc(SSc2cc(OC)cc([N+](=O)[O-])c2N)c(N)c([N+](=O)[O-])c1	MCL1 BIM primary 55, Mcl1-Noxa inh 75 (no result: Bim-Mcl-1) | BCLXL inh confirm 31 | MCL1 BIM confirm 53
O=C1NC(=Nc2ccc(Cl)cc2)/C(=C/c2ccco2)S1	Mcl1-Bid inh 57, BCLXL inh 59, MCL1 BIM primary 90, Mcl1-Noxa inh 66 | BCLXL inh confirm 38 | MCL1 BIM confirm 75
O=C(CN1C(=O)/C(=C/c2ccco2)SC1=S)NC1CCS(=O)(=O)C1 (stereo unspecified)	BCLXL inh 44, MCL1 BIM primary 64 (no result: Mcl1-Bid inh, Bim-Mcl-1, Mcl1-Noxa inh) | BCLXL inh confirm inactive | MCL1 BIM confirm inactive
COc1ccc(CNC(=O)C(C#N)c2nc3ccccc3nc2N2CCCC2)cc1 (stereo unspecified)	BCLXL inh 46, MCL1 BIM primary 54 | BCLXL inh confirm 63 | MCL1 BIM confirm 75
O=C(c1cc(=O)c2ccccc2o1)N1CCN(c2ccccc2F)CC1	Bim-Mcl-1 41
CC(C)(C)c1ccc(C(=O)Nc2cccc3ncccc23)cc1	BCLXL inh 81, MCL1 BIM primary 90, GLD-1 TGE inh 64 (no result: Mcl1-Bid inh, Bim-Mcl-1, Mcl1-Noxa inh) | BCLXL inh confirm 116 | MCL1 BIM confirm 143
COc1ccc(C(=O)N/N=C(\C)c2ccc3c(c2)C2C=CCC2C(c2ccccc2)N3)cc1 (stereo unspecified)	MCL1 BIM primary 56 | BCLXL inh confirm inactive | MCL1 BIM confirm inactive
Brc1c(CSc2nc3ccccc3s2)nc2ncccn12	none
CCOc1cccc(C2C(C(=O)c3ccc(C)o3)=C(O)C(=O)N2c2nccs2)c1 (stereo unspecified)	BCLXL inh 121, MCL1 BIM primary 143, GLD-1 TGE inh 143 | BCLXL inh confirm 156 | MCL1 BIM confirm 183
O=C(Nc1ccccc1)C1CC2CCC1C2 (stereo unspecified)	none (no result: Mcl1-Bid inh, Bim-Mcl-1, Mcl1-Noxa inh)
CCCn1c(SCC(=O)Nc2cccnc2Cl)n[nH]c1=O	none (no result: Mcl1-Bid inh, BCLXL inh, MCL1 BIM primary, Bim-Mcl-1, Mcl1-Noxa inh)
COC(=O)C1=COC(C)C2CN3CCc4c([nH]c5cc(OC)c(OC)cc45)C3CC12 (stereo unspecified)	BCLXL inh 92, MCL1 BIM primary 96, GLD-1 TGE inh 53 (no result: Bim-Mcl-1) | BCLXL inh confirm 94 | MCL1 BIM confirm 113
COc1ccc(N2C(=O)/C(=C/c3ccc([N+](=O)[O-])cc3)C=C2c2ccccc2)cc1	none
Cn1cc(CN2CCC(C(=O)Nc3cccc(-c4cccc(F)c4)c3)CC2)cn1	MCL1 BIM primary 82 (no result: Mcl1-Bid inh, Bim-Mcl-1, Mcl1-Noxa inh) | BCLXL inh confirm inactive | MCL1 BIM confirm inactive
CCn1cnc2cc(NCc3ccc(OC)cc3)ccc21	none
N#Cc1c(SCC(=O)Nc2nc3ccc(Br)cc3s2)sc2c(O)cc(=O)[nH]c12	MCL1 BIM primary 48 (no result: Mcl1-Bid inh, Bim-Mcl-1, Mcl1-Noxa inh) | BCLXL inh confirm inactive | MCL1 BIM confirm 54
O=C(Cc1ccccc1)Nc1ccnn1C1CCN(Cc2nccs2)CC1	none (no result: Mcl1-Bid inh, Bim-Mcl-1, Mcl1-Noxa inh)
